# Assay results: PubChem BioAssay AID651946 (Broad Institute, 2012)
# Potency and affinity values are given separately. Values without a mark were called inactive.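 Rule for the calls: active = toxic compound whose fitted half-effect dose of signal loss is at most twice its top tested dose; inconclusive = flat fit losing 30 to 70% signal, or poor fit; inactive = the rest.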
# Assay: cytotoxicity in HeLa cells, dose response, cytotoxicity control, cell-based, plate reader, dry powder (AID 651946)
# Conditions: HeLa viability, ATP luminescence (CellTiter-Glo), 48 h; series mostly up to 26 µM; activity change, negative = cytotoxicity: at the top concentration
row,SMILES,"activity change, negative = cytotoxicity [%]"
1,Fc1ccc(CSc2nnc(-c3ccc(Cl)cc3)o2)cc1,1.58
2,c1ccc(-c2nnc(SCc3ccncc3)o2)cc1,4.81
3,c1ccc(-c2ccc(CSc3nnc(-c4ccccc4)o3)cc2)cc1,-10.5
4,FC(F)(F)Oc1cccc(-c2nnc(SCc3ccccc3)o2)c1,2.45
5,Clc1ccccc1-c1nnc(SCc2ccccc2)o1,-12.7
6,c1ccc(CSc2nnc(-c3cccnc3)o2)cc1,8.35
7,Fc1ccc(-c2nnc(SCc3ccccc3)o2)cc1,12.4
8,CN(Cc1ccccc1)c1nnc(-c2ccccc2)o1,-1.41
9,O=C(Cc1ccccc1)c1nnc(-c2ccccc2)o1,-7.49
10,c1ccc(CSc2nnc(-c3cccs3)o2)cc1,2.53
11,Clc1cccc(CSc2nnc(-c3ccccc3)o2)c1,-6.13
12,c1ccc(CSc2nnc(-c3cscn3)o2)cc1,3.73
13,FC(F)(F)c1ccc(-c2nnc(SCc3ccccc3)o2)cc1,0.304
14,O=C(Cc1ccccc1)C(C(=O)c1nnc(-c2ccccc2)o1)c1ccccc1 (configuration not stated),-1.18
15,FC(F)(F)c1cccc(CSc2nnc(-c3ccccc3)o2)c1,1.42
16,c1ccc(CSc2nnc(-c3cccnc3)o2)nc1,16.6
17,c1ccc(Cn2cc(CSc3nnc(C4CCCC4)o3)nn2)cc1,-10.8
18,c1ccc(CNCCSc2nnc(-c3ccccc3)o2)cc1,-6.02
19,c1ccc(-c2nnc(SCc3cccnc3)o2)cc1,11.6

row,SMILES,"activity change, negative = cytotoxicity [%]"
1,COc1ccc(-c2nnc(SCc3ccc(Cl)cc3)o2)cc1,-8.74
2,COc1cccc(CSc2nnc(-c3ccccc3)o2)c1,2.65
3,c1ccc(CSc2nnc(-c3cc4ccccc4o3)o2)cc1,5.73
4,c1ccc(CSc2nnc(-c3ccccn3)o2)cc1,-8.45
5,c1ccc(Cn2cc(CSc3nnc(C4CCC4)o3)nn2)cc1,3.8
6,Fc1cccc(-c2nnc(SCc3ccccn3)o2)c1,18.9
7,CS(=O)(=O)c1ccccc1-c1nnc(SCc2ccccc2)o1,-4.85
8,CS(=O)(=O)c1ccccc1CSc1nnc(-c2ccccc2)o1,-6.14
9,Fc1ccccc1-c1nnc(SCc2ccccc2)o1,2.75
10,CS(=O)(=O)c1cccc(-c2nnc(SCc3ccccc3)o2)c1,4.62
11,Cc1ccccc1-c1nnc(SCc2ccccc2)o1,5.07
12,COc1ccc(-c2nnc(SCc3ccccc3)o2)cc1,-3.91
13,CN(C)CCSc1nnc(-c2ccccc2)o1,1.24
14,COc1ccccc1-c1nnc(SCc2ccccc2)o1,-6.55
15,c1ccc(CCc2nnc(SCc3ccccc3)o2)cc1,5.85
16,Fc1ccc(Cn2cc(CSc3nnc(-c4ccc(F)cc4)o3)nn2)cc1,-3.32
17,Clc1cccc(-c2nnc(SCc3ccccc3)o2)c1,5.52
18,Fc1ccc(Cn2cc(CSc3nnc(C4CCCC4)o3)nn2)cc1,-6.02
